This assay deals with GST-Hu-p50 (Homo sapiens, UniProt P19838 7-356). Put plainly: protein-binding microarray (PBM); PBM: ~300 nM protein, 6 mM HEPES pH 7.8, 80 mM KCl, 0.5 mM EDTA, 0.5 mM EGTA, 6% glycerol, 35 ng/ul poly-dIdC, 1% milk, 1 h, room temperature; Ap Aiptasia and Nv Nematostella (sea anemones) / Co Capsaspora / Aq Amphimedon (sponge) / Dm Drosophila / Hu human; RHD is the Rel homology domain; high values mean tight binding. As to conditions: dsDNA, one strand shown.
GST-Hu-p50, sequence (P19838 7-356): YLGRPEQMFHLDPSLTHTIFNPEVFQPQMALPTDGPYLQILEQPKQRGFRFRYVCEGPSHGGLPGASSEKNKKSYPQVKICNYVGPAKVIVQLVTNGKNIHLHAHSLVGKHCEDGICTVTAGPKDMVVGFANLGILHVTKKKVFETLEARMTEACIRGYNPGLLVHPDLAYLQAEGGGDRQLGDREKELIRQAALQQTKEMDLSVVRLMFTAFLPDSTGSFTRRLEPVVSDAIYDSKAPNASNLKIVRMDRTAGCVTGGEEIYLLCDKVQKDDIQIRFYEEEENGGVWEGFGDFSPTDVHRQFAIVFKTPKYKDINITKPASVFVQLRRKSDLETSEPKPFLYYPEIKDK
In turn, “CCGATTAACATCAAAGAATTCCCTGATGTTAATCGGGTCTTGATTCGCTTGACGCTGCTG” yielded a binding signal of 5.05 z-score.

For the sequence “CCGATTAACATCAGGGGGTTTAATGATGTTAATCGGGTCTTGATTCGCTTGACGCTGCTG”, the binding signal was determined as 6.62 z-score.

For “CCGATTAACATCAAATTCCCCCCTGATGTTAATCGGGTCTTGATTCGCTTGACGCTGCTG”, the binding signal amounted to 6.85 z-score.

Sequence “CCGATTAACATCACGAATCCCCCTGATGTTAATCGGGTCTTGATTCGCTTGACGCTGCTG” yielded a binding signal of 6.72 z-score.

“CCGATTAACATCACGGGGAATCCTGATGTTAATCGGGTCTTGATTCGCTTGACGCTGCTG” gave a binding signal of 6.2 z-score.

As for “CCGATTAACATCAGGGAAAATAATGATGTTAATCGGGTCTTGATTCGCTTGACGCTGCTG”, the binding signal was determined as 4.74 z-score.

With “CCGATTAACATCAGGGGACTTTATGATGTTAATCGGGTCTTGATTCGCTTGACGCTGCTG”, the binding signal is 6.72 z-score.

In the case of “CCGATTAACATCACATTCCCCCCTGATGTTAATCGGGTCTTGATTCGCTTGACGCTGCTG”, the binding signal came to 5.73 z-score.

Turning to “CCGATTAACATCAACAAACCCCCTGATGTTAATCGGGTCTTGATTCGCTTGACGCTGCTG”, the binding signal amounted to 6.59 z-score.

The sequence “CCGATTAACATCAGGAAACCCCATGATGTTAATCGGGTCTTGATTCGCTTGACGCTGCTG” came in with a binding signal of 4.69 z-score.

In turn, “CCGATTAACATCAAATTCCCCCTTGATGTTAATCGGGTCTTGATTCGCTTGACGCTGCTG” came in with a binding signal of 8.06 z-score.

Regarding “CCGATTAACATCAAAATTTCCCATGATGTTAATCGGGTCTTGATTCGCTTGACGCTGCTG”, the binding signal came out at 4.79 z-score.

Consider “CCGATTAACATCAGGCAACCCCCTGATGTTAATCGGGTCTTGATTCGCTTGACGCTGCTG”, for which the binding signal came to 5.13 z-score.

“CCGATTAACATCAAGGGTGGGAATGATGTTAATCGGGTCTTGATTCGCTTGACGCTGCTG”: the binding signal turned out to be 1.83 z-score.

Consider “CCGATTAACATCAGGGGAACAACTGATGTTAATCGGGTCTTGATTCGCTTGACGCTGCTG”, for which the binding signal was 3.48 z-score.

“CCGATTAACATCACCGTTCCCCCTGATGTTAATCGGGTCTTGATTCGCTTGACGCTGCTG” showed a binding signal of 5.25 z-score.

With “CCGATTAACATCAAAACATTCCCTGATGTTAATCGGGTCTTGATTCGCTTGACGCTGCTG”, the binding signal amounted to 3.88 z-score.

The sequence “CCGATTAACATCAGGGATTTTACTGATGTTAATCGGGTCTTGATTCGCTTGACGCTGCTG” had a binding signal of 3.96 z-score.

“CCGATTAACATCACGGGAGTCCCTGATGTTAATCGGGTCTTGATTCGCTTGACGCTGCTG” returned a binding signal of 3.45 z-score.

As for “CCGATTAACATCAAAATCCCCCATGATGTTAATCGGGTCTTGATTCGCTTGACGCTGCTG”, the binding signal turned out to be 7.45 z-score.

Take “CCGATTAACATCAAGGGAAATCCTGATGTTAATCGGGTCTTGATTCGCTTGACGCTGCTG”: the binding signal is 4.65 z-score.

“CCGATTAACATCAGGGTAAACCCTGATGTTAATCGGGTCTTGATTCGCTTGACGCTGCTG”: the binding signal was determined as 2.7 z-score.

As for “CCGATTAACATCAATCTTTCCCCTGATGTTAATCGGGTCTTGATTCGCTTGACGCTGCTG”, the binding signal was 5.41 z-score.

In turn, “CCGATTAACATCACGAATTTCCCTGATGTTAATCGGGTCTTGATTCGCTTGACGCTGCTG” registered a binding signal of 4.46 z-score.

Regarding “CCGATTAACATCAGGACCTCCCCTGATGTTAATCGGGTCTTGATTCGCTTGACGCTGCTG”, the binding signal was 3.65 z-score.

Consider “CCGATTAACATCAGGGGATTTAATGATGTTAATCGGGTCTTGATTCGCTTGACGCTGCTG”, for which the binding signal was found to be 6.98 z-score.

Consider “CCGATTAACATCAAATTTCCCGTTGATGTTAATCGGGTCTTGATTCGCTTGACGCTGCTG”, for which the binding signal worked out at 4.24 z-score.

Consider “CCGATTAACATCATGGGGAAAAATGATGTTAATCGGGTCTTGATTCGCTTGACGCTGCTG”, for which the binding signal was 5.43 z-score.

“CCGATTAACATCAAAACCCCCCATGATGTTAATCGGGTCTTGATTCGCTTGACGCTGCTG” gave a binding signal of 6.77 z-score.

In turn, “CCGATTAACATCAAAGAAACCCCTGATGTTAATCGGGTCTTGATTCGCTTGACGCTGCTG” yielded a binding signal of 5.25 z-score.

Regarding “CCGATTAACATCACGTACTTCCCTGATGTTAATCGGGTCTTGATTCGCTTGACGCTGCTG”, the binding signal came to 1.38 z-score.

Turning to “CCGATTAACATCAGGATTACCCCTGATGTTAATCGGGTCTTGATTCGCTTGACGCTGCTG”, the binding signal was 3.75 z-score.

In turn, “CCGATTAACATCAACGAATTCCCTGATGTTAATCGGGTCTTGATTCGCTTGACGCTGCTG” came in with a binding signal of 3.08 z-score.

Consider “CCGATTAACATCAGGGGGAGGAATGATGTTAATCGGGTCTTGATTCGCTTGACGCTGCTG”, for which the binding signal came to 4.89 z-score.

“CCGATTAACATCAGGGGTAAATATGATGTTAATCGGGTCTTGATTCGCTTGACGCTGCTG” had a binding signal of 3.84 z-score.

“CCGATTAACATCAGGGAAGAACCTGATGTTAATCGGGTCTTGATTCGCTTGACGCTGCTG” displayed a binding signal of 2.83 z-score.

As for “CCGATTAACATCAAAATTACCCATGATGTTAATCGGGTCTTGATTCGCTTGACGCTGCTG”, the binding signal came out at 4.15 z-score.

The sequence “CCGATTAACATCAAATTCCCCCGTGATGTTAATCGGGTCTTGATTCGCTTGACGCTGCTG” showed a binding signal of 7.06 z-score.

In the case of “CCGATTAACATCAGGGGGATTACTGATGTTAATCGGGTCTTGATTCGCTTGACGCTGCTG”, the binding signal is 7.22 z-score.

Values taken from paper PMC5700166.
